PINK1 modulator = changes PINK1 expression | Potency, µM (titrated, usually from 76.6 µM), usual class: activators | PINK1 immunofluorescence, high-content cytometry, 24 h | 410,000 compounds, 0.2% hits; active = well fitted activation curve with a large enough effect; inconclusive = small, poorly fitted or top-dose-only effect; cell line not stated here; also: nearly all actives have a fitted effect of over 65% in size
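Readout is PINK1 immunofluorescence, quantified alongside mitochondrial, cell and nuclear markers by laser-scanning microplate cytometry. Cells from a stable line were exposed to compound titrations (5 concentrations) for 24 hours, with CCCP controls.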
MCF10A rerep = inducers of DNA re-replication in MCF 10A breast cells; MCF 10A DNA re-replication, Hoechst nuclear intensity, 48 h; Potency, µM (doses to about 46.1 µM), most hits filed as activators; 350,000 compounds, 2.9% hits; also: nearly all actives have a fitted effect of over 50% in size
SW480 rereplic = inducers of DNA re-replication in SW480 colon cancer cells; Potency, µM (doses to about 46.1 µM), most hits filed as activators; SW480 DNA re-replication, Hoechst DNA content imaging, 48 h; 340,000 compounds, 1.8% hits; also: nearly all actives have a fitted effect of over 55% in size
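Image-based DNA-content assay: after two days of treatment, nuclei were labelled with the DNA dye Hoechst and imaged, and hits were compounds raising the count of nuclei showing high fluorescence intensity.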
IL-1B inflam inh = inhibitors of inflammasome signaling (IL-1 beta secretion) | THP-1 LPS/ATP IL-1B secretion, AlphaLISA, 16 h; active compounds read low | activity change, % at 57.5 µM | 360,000 compounds, 4.7% hits; in the data active = activity change below about -50%; inconclusive = mostly about -30% to -49%
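THP-1 cells pretreated 1 hr with compounds (up to 57.5 uM final), then stimulated with LPS (250 ng/mL final) plus ATP (1.25 mM final); secreted IL-1B measured by AlphaLISA after 16 hr, decreased signal indicating inhibition.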
ATXN2 expr inh = ATXN2 expression inhibition; 360,000 compounds, 0.72% hits; Potency, µM (highest dose often 57 µM), most hits filed as inhibitors; HEK-293 ATXN2-luciferase reporter, luminescence, 24 h; also: nearly all actives have a fitted effect of over 55% in size
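qHTS (up to 57 uM final) was run with 24 h compound exposure of reporter cells at 37 °C. Each well was multiplexed: SteadyGlo luminescence measured ATXN2-luciferase expression after a fluorogenic Gly-Phe-AFC viability readout (25 uM final).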
S2 tox = viability counter-screen for ATXN expression inhibitors | AID 651635 | 400,000 compounds, 0.49% hits | Potency, µM (highest dose often 56.7 µM), hits mostly cytotoxic | S2 cells (HEK-293 line with an ATXN2-luciferase reporter) viability, CellTiter-Fluor protease fluorescence, 24 h; also: nearly all actives have a fitted effect of over 40% in size
A number is an active result; – = inactive; ? = inconclusive; · = not tested or not shown; [ ] = dose if it differs, or a comment. Rows were chosen to be rich in hits. Some 7.1% of all compounds tested hit in one or more screens of this group. Unless noted, calls follow the shape of the dose curve; as a rule, active = well fitted curve in the direction sought with a large enough effect; inconclusive = small, poorly fitted or top-dose-only effect, or another doubt; inactive = no such curve, though single readings can be large; an effect the other way counts as inactive or inconclusive.

SMILES	PINK1 modulator	MCF10A rerep	SW480 rereplic	IL-1B inflam inh	ATXN2 expr inh	S2 tox
N#Cc1ccc(-c2ccccc2)nc1SCC(=O)c1cccc(Cl)c1	–	14µM	–	–	–	–
COc1cc(C(=O)OCCN2CCOCC2)cc(OC)c1OC	–	–	–	–	–	–
O=C(Nc1ccc(F)cc1)N(Cc1ccco1)Cc1cc2cc3c(cc2[nH]c1=O)OCO3	–	18µM	–	?	–	–
Nc1c(C(O)(C(F)(F)F)C(F)(F)F)cc(C(O)(C(F)(F)F)C(F)(F)F)c2ccccc12	–	17.8µM	–	-96.1	?	?
N/C(=N\OC(=O)Nc1ccccc1)c1ncc([N+](=O)[O-])s1	–	?	?	-64.3	?	?
COCC(=O)Nc1cc(C(=O)N2CCCCC2c2nccs2)c2c(c1)nc(-c1ccncc1)n2C (stereo unspecified)	–	·	·	·	·	–
CCOC(=O)CC1OC(=O)c2cc3c(cc21)C(=O)OC3CC(=O)OCC (stereo unspecified)	–	–	–	–	–	–
Cc1ccc(NC(=O)Cn2ccn(-c3ccccc3)c(=O)c2=O)cc1	–	·	·	·	·	·
CCc1cc2c(-c3ccccc3)cc(=O)oc2c2c1OCN(Cc1ccc(F)cc1)C2	–	·	·	·	–	·
COc1ccc(S(=O)(=O)N2CCC[C@H]2C(=O)N2CCC[C@H]2C(=O)NCc2ccc(F)cc2F)cc1C	–	·	·	–	?	25µM
CCC1(c2ccc(F)cc2)NC(=O)N(CC(=O)NC2CCCC(C)C2C)C1=O (stereo unspecified)	–	–	–	–	–	–
Fc1cccc(Cl)c1Cn1nnc2c(NCc3ccccn3)ncnc21	–	–	–	-59	–	–
CCOC(=O)c1c(NC(=O)Nc2ccc(F)cc2)sc(C(=O)N(C)C)c1C	–	·	·	·	–	–
O=C1c2cccc3c(N4CCCCC4)ccc(c23)C(=O)N1CCO	–	?	?	–	–	–
O=S(=O)(Nc1ccc(F)cc1F)c1ccc(-n2cccn2)cc1	–	·	·	·	–	–
COc1cc(C2c3cc4c(cc3CC3COC(=O)N32)OCO4)cc(OC)c1OC (stereo unspecified)	–	1.3µM	1.2µM	–	–	?
O=[N+]([O-])c1ccc(O/N=[N+](\[O-])N2CCCC2)c([N+](=O)[O-])c1	–	·	·	·	·	·
Cc1c2cc(O)c(=O)cc-2oc2cc(O)c(O)cc12	–	–	?	–	?	?
CC(=O)OCCc1c2ccccc2c(CCCN(C)C)c2ccccc12	–	18µM	?	–	?	?
Cc1sc(N)nc1-c1ccccc1	–	–	–	–	–	–
O=C(O)c1ccc(Cl)c(S(=O)(=O)N(Cc2ccccc2)c2ccccc2Cl)c1	–	8.2µM	–	–	·	–
Oc1ccc(Br)cc1/C=N/NC(=S)NCCc1ccccc1	–	?	?	-74.6	?	–
COc1cc(OC)c(-c2c3cc(O)c(=O)cc-3oc3cc(O)c(O)cc23)cc1OC	–	–	–	–	–	12.6µM
CCCCC[C@H](C)N1C[C@H](COCc2ccccc2)Oc2cc(N3CC[C@H](N(C)C)C3)ccc2S1(=O)=O	–	·	·	?	?	·
COc1ccc(-c2ccc(=O)n(Cc3cccc(Cl)c3)n2)cc1	–	–	–	-51	–	–
SMILES	PINK1 modulator	MCF10A rerep	SW480 rereplic	IL-1B inflam inh	ATXN2 expr inh	S2 tox
O=C(N/N=C/c1ccccn1)c1cccc([N+](=O)[O-])c1	–	–	?	-95.7	?	–
CCOC(=O)c1c(N)sc2c(OCC)c(Br)ccc12	–	?	21µM	–	–	?
N=c1c2c(n(Cc3ccc(Br)cc3)c3c1CCC3)CCCC2	35.5µM	?	–	-81.1	?	–
Cc1ccc(/C=C/C(=O)c2ccc([N+](=O)[O-])o2)cc1	–	3.26µM	1.46µM	-113.3	?	8.91µM
CCC(C)Cn1cnc2c(SCc3ccccc3F)nc(N)nc21 (stereo unspecified)	–	18µM	?	-56	–	–
CC(C)c1ccc(-c2c(C#N)c(N)nc(SCC(=O)N3CCCCC3)c2C#N)cc1	–	7.3µM	?	–	?	?
CCCn1ccc2c(OCC(=O)Nc3ccc(OC)c(OC)c3)cccc2c1=O	–	·	·	·	?	?
O=c1c2c(nc3c(-c4cccc5ccccc45)c[nH]n13)CCC2	–	11.2µM	–	–	–	–
COc1ccc(OCC(=O)Nc2ccc3c(c2)nc(CCN2CCCCC2)n3C)cc1	–	–	–	?	–	–
Cc1ccc(N2C(=O)CSC23C(=O)N(CC(=O)Nc2ccc(C)cc2C)c2ccccc23)cc1 (stereo unspecified)	–	·	·	·	–	–
Cc1ccc(NC(=O)CSc2nc3nccnc3c(=O)n2CCc2c[nH]c3ccccc23)cc1	–	·	·	·	·	·
CC(C)(C)CC(C)(C)N=C1Nc2cc(Cl)c(Cl)cc2NC12C[C@H]1CCC(=O)N3CC[C@@H](C2)[C@@H]13 (stereo partly specified)	–	?	–	-64.2	?	·
O=S(=O)(c1cc(F)ccc1F)N1CCN(c2ncnc3ccccc23)CC1	–	5.8µM	18.4µM	–	·	–
O=C(CSc1nc2ccccc2n1Cc1cccc(Cl)c1)N1CCN(c2ccc(F)cc2)CC1	–	·	·	·	–	–
Cc1nc(N=C(N)N)nc2ccccc12	–	–	–	-101.4	?	–
CCO[C@H]1OC(C(=O)N2CCN(Cc3ccc4c(c3)OCO4)CC2)=C[C@@H](c2csc3ccccc23)[C@@H]1CCCO	–	–	–	-61	?	?
CCCCc1c(-c2ccccc2OC)ncn1Cc1ccc(Cl)cc1	–	·	·	?	?	?
CCCC12CN3CC(CCC)(CN(C1)C3c1c(C)[nH]c(=O)[nH]c1=O)C2=O (stereo unspecified)	–	·	·	·	–	–
Cc1cc(C(=O)CSc2nnc(-c3ccc(F)cc3)o2)c(C)n1CC1COc2ccccc2O1 (stereo unspecified)	–	16µM	–	–	–	–
Cn1ccsc1=NC(=O)c1ccc(S(C)(=O)=O)c([N+](=O)[O-])c1	–	15µM	16µM	-110	–	?
CCC(C)NC(=O)Nc1ccc(Br)cc1 (stereo unspecified)	–	–	–	–	–	–
CCC(CC)=NNc1cccc([N+](=O)[O-])c1	–	–	·	–	–	?
CCOC(=O)CC1c2cc(OCC)c(OCC)cc2CCN1C(=O)Nc1cccc(Cl)c1 (stereo unspecified)	–	·	·	·	·	·
COc1cc(C(=O)Nc2ccc3nc(SCc4ccccc4)sc3c2)cc(OC)c1OC	–	·	·	·	–	?
CCN(CC)c1ccc(/C=N/NC(=O)c2cccc(S(=O)(=O)N3CCOCC3)c2)c(O)c1	–	15µM	?	–	1.9µM	·
CCc1ccc(N/C(SCc2ccccc2C)=C(/C#N)C(=O)NCc2ccco2)cc1	–	–[0.0737 µM]	3.66µM	–	–	–
COc1ccc(/C=N/Nc2nc(=O)[nH]nc2C)cc1[N+](=O)[O-]	–	–	–	–	·	–
CCOC(=O)c1ccccc1NC(=O)/C=C/C(=O)O	–	–	–	?	–	–
c1ccc(C(NCCNC(c2ccccc2)c2ccccc2)c2ccccc2)cc1	40µM	?	–	–	–	–
